# PubChem BioAssay
# Records with an inconclusive call do not appear. Calls of active or inactive are those of the source. Unless noted, no stated cut-off is given here; in the data, active means inhibition above about 80%; inactive means the rest.
# Key:
# [1] = protection against mutant huntingtin cytotoxicity, PC12 cells, LDH release (AID 1610); details: PC12 mutant huntingtin toxicity, final LDH at 4 uM, stronger effect = lower value
# [2] = inhibitors of Cryptococcus chitosan production, flow cytometry, Cibacron Brilliant Red staining (AID 1347148; call rule not given here;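 further: compound exposure lasted three days at 37 degrees C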); details: Cryptococcus neoformans chitosan, stronger effect = lower value; at 10 µM unless noted
# [3] = molecular target: ATP-dependent translocase ABCB1 (Homo sapiens) (UniProt P08183); assay: MDR1 (ABCB1) efflux transporter inhibition, cell-based (AID 377; in the data active means fluorescence slope change above about 50%); details: MDR1-expressing cells, fluorescent substrate accumulation slope; stronger effect = higher value; concentration not given here
# ATP-dependent translocase ABCB1 (Homo sapiens), sequence (P08183 whole entry, looked up): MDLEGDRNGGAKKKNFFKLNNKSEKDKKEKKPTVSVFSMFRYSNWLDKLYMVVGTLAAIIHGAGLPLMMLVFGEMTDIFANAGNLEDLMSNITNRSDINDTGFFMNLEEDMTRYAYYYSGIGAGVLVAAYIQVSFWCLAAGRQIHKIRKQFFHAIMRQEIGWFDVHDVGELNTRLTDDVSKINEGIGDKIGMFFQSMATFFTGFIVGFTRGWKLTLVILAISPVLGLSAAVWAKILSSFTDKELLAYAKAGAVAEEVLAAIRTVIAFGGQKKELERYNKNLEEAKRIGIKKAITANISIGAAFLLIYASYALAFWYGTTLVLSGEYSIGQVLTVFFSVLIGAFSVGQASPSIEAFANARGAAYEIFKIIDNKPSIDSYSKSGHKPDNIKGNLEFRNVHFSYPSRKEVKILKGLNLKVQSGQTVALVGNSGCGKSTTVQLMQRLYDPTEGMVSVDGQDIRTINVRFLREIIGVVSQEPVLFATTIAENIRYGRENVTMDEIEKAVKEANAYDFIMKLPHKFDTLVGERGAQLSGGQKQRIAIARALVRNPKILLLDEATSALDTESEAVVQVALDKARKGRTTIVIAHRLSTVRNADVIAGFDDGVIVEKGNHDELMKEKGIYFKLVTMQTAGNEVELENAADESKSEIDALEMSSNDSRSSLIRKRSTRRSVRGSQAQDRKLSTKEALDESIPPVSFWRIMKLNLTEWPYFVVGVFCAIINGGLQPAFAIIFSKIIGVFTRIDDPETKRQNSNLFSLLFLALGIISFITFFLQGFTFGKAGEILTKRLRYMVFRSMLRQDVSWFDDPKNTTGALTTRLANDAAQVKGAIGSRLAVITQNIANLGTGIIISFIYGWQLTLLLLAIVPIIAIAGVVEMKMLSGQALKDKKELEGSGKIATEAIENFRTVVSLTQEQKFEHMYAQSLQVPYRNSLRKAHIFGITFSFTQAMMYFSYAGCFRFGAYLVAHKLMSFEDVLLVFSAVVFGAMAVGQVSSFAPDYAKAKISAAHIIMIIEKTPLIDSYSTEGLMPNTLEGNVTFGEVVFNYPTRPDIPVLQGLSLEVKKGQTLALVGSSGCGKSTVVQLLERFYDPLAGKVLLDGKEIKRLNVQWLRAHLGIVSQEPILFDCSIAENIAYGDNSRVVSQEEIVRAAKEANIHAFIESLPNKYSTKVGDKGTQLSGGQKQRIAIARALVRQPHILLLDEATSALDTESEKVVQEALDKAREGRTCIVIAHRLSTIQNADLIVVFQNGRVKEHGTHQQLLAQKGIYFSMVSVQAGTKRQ
# [4] = LFS_MB_P medulloblastoma growth inhibition, cell-based, chromothripsis tumors, cisplatin or BGB combos (AID 1671449); details: LFS_MB_P medulloblastoma cells;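 further: cells exposed for 96 hours; 0% = vehicle DMSO and 100% = killing by high DMSO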
# [5] = HDN33 neuroblastoma growth inhibition, cell-based, chromothripsis tumors, cisplatin or BGB combos (AID 1671450); details: HDN33 neuroblastoma cells, stronger effect = higher value;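 further: cells exposed to compound for four days; 0% = vehicle DMSO and 100% = cell killing by high DMSO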
# [6] = ICB984 medulloblastoma cell growth inhibition, synergistic combos for chromothripsis tumors, cisplatin or BGB combos (AID 1671451; call rule not given here;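 further: cells exposed for 96 hours before readout; 0% = vehicle DMSO and 100% = killing by high DMSO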); details: ICB984 medulloblastoma cells, drug combinations, stronger effect = higher value
# [7] = LFS_MB_1R medulloblastoma cell growth inhibition, synergistic combos for chromothripsis tumors, cisplatin or BGB combos (AID 1671452); details: LFS_MB_1R medulloblastoma cells, stronger effect = higher value;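 further: cells exposed for 96 hours before readout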
# [8] = HTB85 osteosarcoma cell growth inhibition, synergistic combos for chromothripsis tumors, BGB or cisplatin IC20 combos (AID 1671453); details: HTB85 osteosarcoma cells, drug combinations, stronger effect = higher value;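 further: cells exposed for 96 hours before readout; 0% = vehicle DMSO and 100% = high DMSO killing control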
# [9] = CRL2098 osteosarcoma cell growth inhibition, synergistic combos for chromothripsis tumors, BGB or cisplatin IC20 combos (AID 1671454); details: CRL2098 osteosarcoma cells, drug combinations, stronger effect = higher value;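 further: cells exposed for 96 h before readout; 0% = vehicle DMSO and 100% = killing by high DMSO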
# [10] = HD-MB03 medulloblastoma cell growth inhibition, synergistic combos for chromothripsis tumors, BGB or cisplatin IC20 combos (AID 1671455; in the data active means inhibition above about 83%;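 further: 0% = vehicle DMSO and 100% = high DMSO as cytotoxic control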); details: HD-MB03 medulloblastoma cells, stronger effect = higher value
# [11] = UWB1.289 ovarian carcinoma cell growth inhibition, synergistic combos for chromothripsis tumors, BGB or cisplatin combos (AID 1671456); details: UWB1.289 ovarian carcinoma cells, stronger effect = higher value;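 further: cells exposed to compound for four days; 0% = vehicle DMSO and 100% = killing by high DMSO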
# [12] = LFS_MB_2R medulloblastoma cell growth inhibition, synergistic combos for chromothripsis tumors, cisplatin combos (AID 1671457); details: LFS_MB_2R medulloblastoma cells, stronger effect = higher value;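 further: cells exposed to compound for four days before readout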
# [13] = MDA-MB-436 breast carcinoma cell growth inhibition, synergistic combos for chromothripsis tumors, BGB or cisplatin combos (AID 1671458; call rule not given here;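 further: cells exposed for 96 hours; 0% = vehicle DMSO and 100% = killing by high DMSO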); details: MDA-MB-436 breast carcinoma growth inhibition, drug combinations, stronger effect = higher value
# [14] = UWB1.289_BRCA1 ovarian cancer growth, cell-based, BGB or cisplatin combinations (AID 1671459); details: UWB1.289 BRCA1 ovarian carcinoma, drug combinations, stronger effect = higher value
# [15] = human astrocyte viability loss, single and combined drugs, cytotoxicity control for chromothriptic childhood tumor combination screen, cell-based, BGB or cisplatin IC20 combos (AID 1671460); details: Human astrocytes, drug combinations, stronger effect = higher value;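 further: cells exposed to compounds for 96 hours before viability readout; 0% = vehicle and 100% = killing control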
# [16] = growth inhibition of BT084 medulloblastoma cells, cell-based, ICGC_MB145, cisplatin and BGB IC40 combos (AID 1671461); details: drug combinations, stronger effect = higher value;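 further: cells exposed to drugs for 96 hours; 0% = vehicle DMSO and 100% = high DMSO full killing control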
# [17] = growth inhibition of RCMB18 medulloblastoma cells, cell-based, cisplatin and BGB IC40 combos (AID 1671462); details: stronger effect = higher value;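 further: cells exposed to compound for four days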
# [18] = growth inhibition of CRL1545 osteosarcoma cells, cell-based, cisplatin and BGB IC20 combos (AID 1671464); details: stronger effect = higher value;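 further: cells exposed to compound for 96 hours before readout; 0% = vehicle DMSO and 100% = high DMSO killing control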
# [19] = protection of motor neurons from glutamate death, cell-based, TUNEL DNA degradation staining, MNGlu (AID 1594; call rule not given here); details: glutamate-induced death, at 1 µM, stronger effect = higher value
# [20] = measured here: combination with BGB IC40, at 0.05 µM
# [21] = measured here: with BGB IC20 combination, at 0.5 µM
# [22] = measured here: with cisplatin IC20 combination, at 0.5 µM
# [23] = measured here: combination with cisplatin, at 0.5 µM
# [24] = measured here: combination with cisplatin, at 5 µM
compound,measurement,setting,value
CCCCC[C@H](CC(=O)NO)C(=O)N[C@H](C(=O)N1CCC[C@H]1CO)C(C)C,normalised LDH release,[1],1.19
C[C@@H]1CC2C3CCC4=CC(=O)C=C[C@]4(C)[C@@]3(F)[C@@H](O)C[C@]2(C)[C@@]1(O)C(=O)CO (stereo not given in full),fold fluorescence,[2],10.5 [at 127.4 µM] (inactive)
COc1cccc2c1C(=O)c1c(O)c3c(c(O)c1C2=O)C[C@@](O)(C(=O)CO)C[C@@H]3OC1C[C@H](N)[C@H](O)[C@H](C)O1 (stereo not given in full),fold fluorescence,[2],5.77 [at 92 µM] (inactive)
O=C(O)c1ccccc1Nc1ccccc1,fold fluorescence,[2],3.75 [at 234.5 µM] (inactive)
COC1CC2CCC(C)C(O)(O2)C(=O)C(=O)N2CCCCC2C(=O)OC(C(C)CC2CCC(O)C(OC)C2)CC(=O)C(C)/C=C(\C)C(O)C(OC)C(=O)C(C)CC(C)/C=C/C=C/C=C/1C (stereo not given),fold fluorescence,[2],6.13 [at 54.7 µM] (inactive)
c1ccc(C2CN3CCSC3=N2)cc1 (stereo not given),fluorescence slope change,[3],29.7% (inactive)
CCC(NC(C)C)C(O)c1ccc(O)c(O)c1 (stereo not given),fluorescence slope change,[3],50.8% (active)
CO[C@@]12[C@@H]3NC3CN1C1=C(C(=O)C(N)=C(C)C1=O)[C@@H]2COC(N)=O (stereo not given in full),normalised LDH release,[1],0.873
same,fold fluorescence,[2],4.49 [at 149.6 µM] (inactive)
O=C(O)Cc1cc(I)c(Oc2ccc(O)c(I)c2)c(I)c1,fluorescence slope change,[3],75.2% (active)
O=C(Nc1ccccc1)c1ccccc1O,inhibition,"[4]; at 0.5 µM, stronger effect = higher value",-6.1% (inactive)
same,inhibition,"[4]; measured here: combination with BGB IC20, at 0.005 µM",6.63%
same,inhibition,"[4]; measured here: combination with BGB IC40, at 0.005 µM",36%
same,inhibition,[4]; [20],-10.8%
same,inhibition,"[4]; measured here: combination with cisplatin, at 0.5 µM, stronger effect = higher value",-0.1%
same,inhibition,"[4]; measured here: combination with cisplatin, at 5 µM, stronger effect = higher value",3.47%
same,inhibition,"[5]; BGB combo, at 5 µM",22.1%
same,inhibition,[5]; at 0.5 µM,6.53% (inactive)
same,inhibition,"[5]; cisplatin combo, at 5 µM",16.8%
same,inhibition,[5]; [21],4%
same,inhibition,[5]; [22],11.1%
same,inhibition,"[5]; single agent, at 5 µM",27.8%
same,inhibition,"[6]; BGB IC20 combo, at 0.005 µM",-13.9%
same,inhibition,"[6]; BGB IC40 combo, at 0.005 µM",-1.37%
same,inhibition,"[6]; BGB IC40 combo, at 0.05 µM",0.369%
same,inhibition,[6]; at 0.5 µM,-10.1% (inactive)
same,inhibition,"[6]; cisplatin combo, at 0.05 µM",0.369%
same,inhibition,"[6]; cisplatin combo, at 0.5 µM",-23.4%
same,inhibition,"[6]; cisplatin combo, at 5 µM",-15.5%
same,inhibition,"[6]; measured here: 5 uM single agent, at 5 µM",19.2%
same,inhibition,[7]; at 0.5 µM,-12.4% (inactive)
same,inhibition,[7]; [20],-23.1%
same,inhibition,[7]; [23],-15.5%
same,inhibition,[7]; [24],13.9%
same,inhibition,[8]; at 0.5 µM,1.9% (inactive)
same,inhibition,"[8]; measured here: with BGB IC20, at 0.5 µM",-7.23%
same,inhibition,"[8]; measured here: with BGB IC20, at 5 µM",16.9%
same,inhibition,"[8]; measured here: with cisplatin IC20, at 0.5 µM",3.88%
same,inhibition,"[8]; measured here: with cisplatin IC20, at 5 µM",16.9%
same,inhibition,"[8]; single agent, at 5 µM",20.7%
same,inhibition,[9]; at 0.5 µM,-8.88% (inactive)
same,inhibition,"[9]; measured here: combination with BGB at IC20, at 0.5 µM",-7.52%
same,inhibition,"[9]; measured here: combination with cisplatin at IC20, at 0.5 µM",4.38%
same,inhibition,[10]; at 0.5 µM,-0.28% (inactive)
same,inhibition,"[10]; measured here: combo with BGB at IC20, at 0.5 µM",1.59%
same,inhibition,"[10]; measured here: combo with cisplatin at IC20, at 0.5 µM",-2.6%
same,inhibition,[11]; at 0.5 µM,10.7% (inactive)
same,inhibition,"[11]; measured here: inhibition with BGB combination, at 0.05 µM",0.707%
same,inhibition,"[11]; measured here: inhibition with cisplatin combination, at 0.05 µM",-5.75%
same,inhibition,[12]; at 0.5 µM,6.25% (inactive)
same,inhibition,[12]; [23],7.79%
same,inhibition,[12]; [24],26.7%
same,inhibition,[13]; at 0.5 µM,-7.25% (inactive)
same,inhibition,"[13]; measured here: BGB combination, at 0.5 µM",-6.93%
same,inhibition,"[13]; measured here: BGB combination, at 5 µM",9.41%
same,inhibition,"[13]; measured here: cisplatin combination, at 0.5 µM",-18%
same,inhibition,"[13]; measured here: cisplatin combination, at 5 µM",28.1%
same,inhibition,"[14]; BGB combination, concentration series, at 5 µM",20.8%
same,inhibition,[14]; at 0.5 µM,4.85% (inactive)
same,inhibition,"[14]; cisplatin combination, concentration series, at 5 µM",20.1%
same,inhibition,[15]; at 0.5 µM,6.87% (inactive)
same,inhibition,"[15]; measured here: combo with BGB IC20, at 0.5 µM",7.24%
same,inhibition,"[15]; measured here: combo with cisplatin IC20, at 0.5 µM",10.9%
same,inhibition,[16]; at 0.5 µM,1.08% (inactive)
same,inhibition,"[16]; cisplatin combination, at 0.5 µM",7.73%
same,inhibition,"[16]; cisplatin combination, at 5 µM",-4.41%
same,inhibition,"[16]; measured here: BGB IC40 combination 0.05 uM, at 0.05 µM",23%
same,inhibition,"[16]; single agent, at 5 µM",16.7%
same,inhibition,[17]; at 0.5 µM,11.8% (inactive)
same,inhibition,"[17]; cisplatin combo, at 5 µM",41.7%
same,inhibition,"[17]; measured here: BGB IC40 combination, at 0.05 µM",-1.52%
same,inhibition,[17]; [23],26.1%
same,inhibition,"[17]; single agent, at 5 µM",5.55%
same,inhibition,[18]; at 0.5 µM,-2.83% (inactive)
same,inhibition,[18]; [21],17.8%
same,inhibition,[18]; [22],-13.1%
same,inhibition,"[18]; single agent, at 0.05 µM",12.8%
same,inhibition,"[18]; single agent, at 5 µM",42.5%
CCC[C@@H]1C[C@@H](C(=O)N[C@@H](C2O[C@H](SC)[C@H](O)[C@@H](O)[C@H]2O)[C@H](C)Cl)N(C)C1 (stereo not given in full),fluorescence slope change,[3],138% (active)
CC(C)[C@@H]1CC[C@@H](C)C[C@H]1O,protection,[19],54% (active)
